Calls of active or inactive are those of the source.
Legend:
[1] = binders of probe aFSTL3 on microarray, primary screen, stem cell growth factor project, biochemical, small-molecule microarray, fluorescence 635/667 (AID 1064); details: higher = more signal;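 note: measures binding of the biotinylated anti-FSTL3 antibody to printed compounds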
[2] = binders from COS7 lysate, DM2A8 probe, primary screen, torsin A project, cell lysate, small-molecule microarray, fluorescence 635/667 (AID 1065); details: higher = more signal, COS7 lysate expressing mutant human TOR1A
[3] = binders of probe aFGF2 on microarray, primary screen, stem cell growth factor project, biochemical, small-molecule microarray, fluorescence 635/667 (AID 1067); details: higher = more signal;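 note: measures binding of biotinylated aFGF2 protein to printed compounds on slides; z-score merges feature fluorescence and signal-to-noise across triplicate slides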
[4] = binders of probe aFGF10 on microarray, primary screen, stem cell growth factor project, biochemical, small-molecule microarray, fluorescence 635/667 (AID 1071); details: higher = more signal;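 note: score merges 667 nm spot intensity and signal to noise from triplicate slides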
[5] = biological target: Neurogenic locus notch homolog protein 2 (Homo sapiens) (UniProt Q04721); assay: Notch2 binders on small-molecule microarrays, primary screen, biochemical, small-molecule microarray, 635 nm fluorescence, stem cell growth factors (AID 1073); details: Notch2 binding, higher = more signal
Sequence of Neurogenic locus notch homolog protein 2 (Homo sapiens) (Q04721 whole entry, looked up, canonical isoform): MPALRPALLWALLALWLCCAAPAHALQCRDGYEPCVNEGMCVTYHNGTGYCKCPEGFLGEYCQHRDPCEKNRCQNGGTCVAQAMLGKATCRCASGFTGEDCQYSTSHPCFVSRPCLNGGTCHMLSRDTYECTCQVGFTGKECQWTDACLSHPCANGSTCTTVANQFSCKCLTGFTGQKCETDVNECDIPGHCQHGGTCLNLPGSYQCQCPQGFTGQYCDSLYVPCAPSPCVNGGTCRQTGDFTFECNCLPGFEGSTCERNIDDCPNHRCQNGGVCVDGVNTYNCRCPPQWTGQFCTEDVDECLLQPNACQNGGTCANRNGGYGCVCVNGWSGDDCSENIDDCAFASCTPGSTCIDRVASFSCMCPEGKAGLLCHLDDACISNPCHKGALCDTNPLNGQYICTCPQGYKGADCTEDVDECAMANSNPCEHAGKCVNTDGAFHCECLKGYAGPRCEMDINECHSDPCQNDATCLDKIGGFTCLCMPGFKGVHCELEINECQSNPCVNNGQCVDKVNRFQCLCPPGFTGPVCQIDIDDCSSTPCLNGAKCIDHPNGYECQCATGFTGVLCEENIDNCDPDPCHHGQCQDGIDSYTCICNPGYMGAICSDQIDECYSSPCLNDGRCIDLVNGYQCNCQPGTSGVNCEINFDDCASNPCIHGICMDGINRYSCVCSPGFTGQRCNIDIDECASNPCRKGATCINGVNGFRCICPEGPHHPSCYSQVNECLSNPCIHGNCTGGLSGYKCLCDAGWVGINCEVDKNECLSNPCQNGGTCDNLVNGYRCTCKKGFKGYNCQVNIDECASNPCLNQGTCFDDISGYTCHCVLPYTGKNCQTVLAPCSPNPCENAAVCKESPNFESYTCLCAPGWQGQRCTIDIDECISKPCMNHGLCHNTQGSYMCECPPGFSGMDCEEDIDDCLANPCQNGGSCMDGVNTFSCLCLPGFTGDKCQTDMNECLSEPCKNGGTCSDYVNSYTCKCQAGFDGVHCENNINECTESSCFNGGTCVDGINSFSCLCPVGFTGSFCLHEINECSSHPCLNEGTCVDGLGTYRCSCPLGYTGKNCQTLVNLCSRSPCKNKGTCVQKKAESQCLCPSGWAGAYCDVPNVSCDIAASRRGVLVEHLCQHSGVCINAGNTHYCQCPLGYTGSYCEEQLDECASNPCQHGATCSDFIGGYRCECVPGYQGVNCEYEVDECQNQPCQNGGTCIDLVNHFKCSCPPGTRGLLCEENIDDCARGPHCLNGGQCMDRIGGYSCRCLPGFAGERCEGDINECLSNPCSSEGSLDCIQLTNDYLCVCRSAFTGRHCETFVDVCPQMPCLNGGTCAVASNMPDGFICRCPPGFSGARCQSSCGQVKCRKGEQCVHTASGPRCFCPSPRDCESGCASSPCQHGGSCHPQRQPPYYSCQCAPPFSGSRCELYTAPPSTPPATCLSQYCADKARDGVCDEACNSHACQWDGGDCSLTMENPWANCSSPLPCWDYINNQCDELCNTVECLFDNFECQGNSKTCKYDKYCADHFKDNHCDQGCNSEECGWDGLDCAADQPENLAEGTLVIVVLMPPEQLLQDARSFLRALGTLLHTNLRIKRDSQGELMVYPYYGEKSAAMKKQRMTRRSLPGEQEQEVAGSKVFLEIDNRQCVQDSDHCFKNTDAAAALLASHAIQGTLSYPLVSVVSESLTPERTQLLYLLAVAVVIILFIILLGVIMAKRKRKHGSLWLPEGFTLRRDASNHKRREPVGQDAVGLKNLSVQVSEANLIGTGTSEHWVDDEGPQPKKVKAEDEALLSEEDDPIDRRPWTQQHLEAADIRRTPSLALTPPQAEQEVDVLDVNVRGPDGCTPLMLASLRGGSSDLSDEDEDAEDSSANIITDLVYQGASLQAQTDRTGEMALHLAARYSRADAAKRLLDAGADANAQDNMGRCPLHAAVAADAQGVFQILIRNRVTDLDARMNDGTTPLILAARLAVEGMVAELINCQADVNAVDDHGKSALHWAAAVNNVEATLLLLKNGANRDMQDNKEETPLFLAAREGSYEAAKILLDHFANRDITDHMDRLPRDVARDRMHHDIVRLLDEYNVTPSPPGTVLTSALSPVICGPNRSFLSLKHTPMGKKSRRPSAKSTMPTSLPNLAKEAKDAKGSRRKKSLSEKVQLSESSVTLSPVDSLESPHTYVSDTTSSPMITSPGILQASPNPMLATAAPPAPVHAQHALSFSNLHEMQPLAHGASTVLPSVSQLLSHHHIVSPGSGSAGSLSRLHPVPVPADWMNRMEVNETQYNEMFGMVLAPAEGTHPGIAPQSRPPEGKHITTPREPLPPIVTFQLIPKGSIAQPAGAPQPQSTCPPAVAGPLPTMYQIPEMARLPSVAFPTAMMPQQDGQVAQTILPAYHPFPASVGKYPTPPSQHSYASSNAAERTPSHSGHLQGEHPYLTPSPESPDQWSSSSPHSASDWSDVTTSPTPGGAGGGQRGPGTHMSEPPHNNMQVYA

[6] = biological target: Pro-neuregulin-1, membrane-bound isoform (Homo sapiens) (UniProt Q02297); assay: NRG1 binders on small-molecule microarrays, primary screen, psychiatric disease protein project, biochemical, small-molecule microarray, fluorescence 635/667 (AID 1075); details: NRG1 binding, 635 nm fluorescence, higher = more signal;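 note: score combines 667 nm spot fluorescence with signal to noise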
[7] = system: Neuregulin-1 EGF-like domain; assay: binders of neuregulin-1 EGF-like domain, primary screen, biochemical, small-molecule microarray, 635 nm fluorescence (AID 1081); details: small-molecule microarray binding, higher = more signal;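 note: binding of the protein to compounds printed on small-molecule microarray slides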
[8] = FRG1 promoter luciferase signal modulators, primary screen, FRG1 inhibition for FSHD, cell-based, C2C12 myotubes, firefly/Renilla luciferase, luminescence (AID 1084); details: higher = more signal, called active from +8 up or from −8 down
[9] = binders of probe aFST on microarray, primary screen, stem cell growth factor project, biochemical, small-molecule microarray, fluorescence 635/667 (AID 1086); details: higher = more signal;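 note: score merges 667 nm fluorescence with signal-to-noise of each printed compound spot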
[10] = binders of probe aHhip on microarray, primary screen, stem cell growth factor project, biochemical, small-molecule microarray, fluorescence 635/667 (AID 1087); details: higher = more signal;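 note: score merges spot fluorescence at 667nm with spot signal to noise ratio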
[11] = system: PRMT1 (protein arginine N-methyltransferase 1); assay: PRMT1 binders on small-molecule microarrays, primary screen, biochemical, small-molecule microarray, 635 nm fluorescence (AID 1088); details: small-molecule microarray binding, higher = more signal;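 note: binding of Prmt1 protein to compounds spotted on small-molecule microarray slides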
[12] = yeast growth modulation, basal conditions, primary screen, YJM789 clinical isolate, OD600, 24 h (AID 1089);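 note: growth of clinical yeast isolate S. cerevisiae YJM 789 seeded 1000 cells per well; test concentration not given here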; details: S. cerevisiae YJM789 growth, higher = more signal, called active from +8 up or from −8 down
[13] = fission yeast growth modulation, primary screen, strain 972, OD600, 24 h, no modulator (AID 1090);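 note: basal condition with compound alone and no growth modifier present; test concentration not given here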; details: S. pombe 972 growth, higher = more signal, called active from +8 up or from −8 down
[14] = S. cerevisiae growth modulation with rapamycin, primary screen, strain BY4716, OD600, 96 h (AID 1091); details: higher = more signal, called active from +8 up or from −8 down; note: test concentration not given here
[15] = biological target: Torsin-1A-interacting protein 2 (Homo sapiens) (UniProt Q8NFQ8); assay: LULL1 binders on small-molecule microarray, primary screen, cell lysate, human LULL1 lysate, 635/667 nm fluorescence (AID 1092); details: hLULL1 lysate binding, 635 nm fluorescence, higher = more signal;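 note: probe is lysate of COS7 cells overexpressing human LULL1; score merges per-feature 667 nm fluorescence with signal-to-noise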
[16] = E. coli growth modulation, two-sided OD650, primary screen, E. coli filamentation project, strain DRC41, 24 h (AID 1093); details: OD650, 24 h, higher = more signal, called active from +8 up or from −8 down;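 note: MC1000 strain lacking acrAB efflux and sulA so SOS filamentation is blocked; test concentration not given here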
[17] = small-molecule microarray binders of probe aLefty2, primary screen, biochemical, biotinylated probe, 635/667 nm fluorescence (AID 1094); details: higher = more signal;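 note: score merges spot fluorescence near 667 nm with spot signal-to-noise ratio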
[18] = system: Noggin (protein binding on small-molecule microarray); assay: Noggin binders on small-molecule microarray, primary screen, biochemical, 635/667 nm fluorescence (AID 1095); details: 635 nm fluorescence, higher = more signal;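 note: score merges 667 nm feature fluorescence with signal to noise over triplicate slides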
[19] = biological target: Neurogenic locus notch homolog protein 3 (Homo sapiens) (UniProt Q9UM47); assay: NOTCH3 binders on small-molecule microarray, primary screen, biochemical, 635/667 nm fluorescence (AID 1096); details: NOTCH3 binding, 635 nm fluorescence, higher = more signal
Sequence of Neurogenic locus notch homolog protein 3 (Homo sapiens) (Q9UM47 whole entry, looked up): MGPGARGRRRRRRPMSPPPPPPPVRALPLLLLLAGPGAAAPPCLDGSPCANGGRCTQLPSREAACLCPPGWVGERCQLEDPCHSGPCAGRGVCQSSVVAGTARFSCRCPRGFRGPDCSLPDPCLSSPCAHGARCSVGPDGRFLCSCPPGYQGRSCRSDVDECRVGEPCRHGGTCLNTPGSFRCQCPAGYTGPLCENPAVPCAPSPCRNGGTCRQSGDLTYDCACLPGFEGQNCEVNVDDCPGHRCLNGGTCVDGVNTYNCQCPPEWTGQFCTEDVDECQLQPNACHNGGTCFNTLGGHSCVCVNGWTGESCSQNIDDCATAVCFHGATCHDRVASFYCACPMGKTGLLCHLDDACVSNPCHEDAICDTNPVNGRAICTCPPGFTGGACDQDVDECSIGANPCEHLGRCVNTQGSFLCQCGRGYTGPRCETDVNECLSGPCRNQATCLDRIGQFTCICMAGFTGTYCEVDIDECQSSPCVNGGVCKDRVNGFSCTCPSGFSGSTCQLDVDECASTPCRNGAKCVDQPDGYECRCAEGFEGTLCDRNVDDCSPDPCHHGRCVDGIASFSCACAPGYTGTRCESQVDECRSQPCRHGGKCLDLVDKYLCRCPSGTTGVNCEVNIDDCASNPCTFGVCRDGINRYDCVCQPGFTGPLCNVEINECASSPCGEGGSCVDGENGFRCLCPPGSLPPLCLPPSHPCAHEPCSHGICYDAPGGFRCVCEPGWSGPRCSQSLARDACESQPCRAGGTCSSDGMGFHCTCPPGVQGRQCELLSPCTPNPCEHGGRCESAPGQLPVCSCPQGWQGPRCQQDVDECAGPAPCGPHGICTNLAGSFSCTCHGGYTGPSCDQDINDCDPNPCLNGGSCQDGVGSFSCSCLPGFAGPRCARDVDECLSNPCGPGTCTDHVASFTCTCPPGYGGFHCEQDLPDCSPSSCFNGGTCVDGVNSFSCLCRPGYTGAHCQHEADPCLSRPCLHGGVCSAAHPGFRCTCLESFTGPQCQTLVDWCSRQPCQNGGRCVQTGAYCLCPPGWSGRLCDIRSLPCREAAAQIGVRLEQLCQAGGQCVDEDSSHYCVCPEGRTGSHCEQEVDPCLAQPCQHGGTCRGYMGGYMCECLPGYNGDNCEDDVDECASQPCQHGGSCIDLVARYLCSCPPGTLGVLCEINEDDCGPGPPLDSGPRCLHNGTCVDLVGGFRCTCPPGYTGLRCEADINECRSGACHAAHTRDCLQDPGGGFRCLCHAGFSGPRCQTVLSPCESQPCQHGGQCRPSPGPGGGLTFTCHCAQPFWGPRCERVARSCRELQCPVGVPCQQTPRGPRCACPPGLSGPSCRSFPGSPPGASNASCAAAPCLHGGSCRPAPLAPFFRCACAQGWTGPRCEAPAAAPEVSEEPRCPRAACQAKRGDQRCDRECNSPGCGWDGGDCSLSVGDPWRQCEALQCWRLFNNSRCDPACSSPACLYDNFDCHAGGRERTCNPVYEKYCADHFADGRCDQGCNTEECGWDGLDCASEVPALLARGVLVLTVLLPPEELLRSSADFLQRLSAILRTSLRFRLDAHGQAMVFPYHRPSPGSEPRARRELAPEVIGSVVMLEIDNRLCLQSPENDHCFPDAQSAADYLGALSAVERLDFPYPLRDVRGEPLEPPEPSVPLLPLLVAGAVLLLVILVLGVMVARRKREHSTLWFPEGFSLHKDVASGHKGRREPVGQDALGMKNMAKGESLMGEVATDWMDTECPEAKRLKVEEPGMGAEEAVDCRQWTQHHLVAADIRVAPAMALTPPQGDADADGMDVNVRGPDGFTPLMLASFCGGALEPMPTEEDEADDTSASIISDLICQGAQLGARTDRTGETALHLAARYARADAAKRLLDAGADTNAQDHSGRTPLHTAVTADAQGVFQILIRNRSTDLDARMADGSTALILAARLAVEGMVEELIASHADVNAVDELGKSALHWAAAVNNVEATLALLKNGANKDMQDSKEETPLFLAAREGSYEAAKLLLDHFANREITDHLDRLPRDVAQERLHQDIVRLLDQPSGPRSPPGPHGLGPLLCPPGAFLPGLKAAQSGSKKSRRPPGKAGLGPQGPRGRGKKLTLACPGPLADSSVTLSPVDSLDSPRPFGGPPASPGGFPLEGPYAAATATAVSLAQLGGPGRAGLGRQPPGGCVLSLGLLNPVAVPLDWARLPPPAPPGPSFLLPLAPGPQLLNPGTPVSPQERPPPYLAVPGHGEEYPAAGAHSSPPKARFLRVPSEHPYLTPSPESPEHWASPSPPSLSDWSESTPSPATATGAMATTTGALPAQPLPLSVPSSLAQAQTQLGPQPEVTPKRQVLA

[20] = small-molecule microarray binders of probe aEGFR, primary screen, biochemical, biotinylated probe, 635/667 nm fluorescence (AID 1097); details: higher = more signal;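 note: probe is a biotinylated anti-EGFR antibody binding compounds printed on slides; score combines fluorescence near 667 nm and signal to noise of each spot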

SMILES | composite z-score [1] | composite z-score [2] | composite z-score [3] | composite z-score [4] | composite z-score [5] | composite z-score [6] | composite z-score [7] | z-score [8] | composite z-score [9] | composite z-score [10] | composite z-score [11] | z-score [12] | z-score [13] | z-score [14] | composite z-score [15] | z-score [16] | composite z-score [17] | composite z-score [18] | composite z-score [19] | composite z-score [20]
COC(=O)[C@H]1N=C(c2ccc(OCCCO)cc2)O[C@H]1c1ccccc1CN=[N+]=[N-] | 1.03 | -0.872 | 0.0544 | -0.202 | -0.525 | 0.526 | 0.591 | 4.14 (inactive) | 0.906 | 0.334 | 0.943 | -0.363 (inactive) | -0.225 (inactive) | 0.444 (inactive) | 1.84 | 0.887 (inactive) | 0.992 | -0.0277 | 0.27 | -0.131
CC(C)(C)OC(=O)CC[C@]1(C(=O)O)COC(c2ccc(OCCCO)cc2)=N1 | 0.303 | 2.38 | -0.0279 | -0.011 | 0.541 | 1.98 | 1.45 | 0.394 (inactive) | 0.556 | -0.0296 | -1.22 | 0.923 (inactive) | 0.179 (inactive) | 0.197 (inactive) | 1.29 | -0.079 (inactive) | 0.12 | -1.09 | -0.463 | -0.0575
O=c1c2ccc(Br)cc2nc(-c2ccccc2)n1Cc1cccc(O)c1 | 0.255 | 2.81 | -0.0774 | 0.556 | 0.701 | 1.81 | 1.12 | 4.59 (inactive) | 0.831 | -0.181 | 0.529 | -1.52 (inactive) | -2.91 (inactive) | -0.511 (inactive) | 1.86 | 1.38 (inactive) | -0.0614 | -0.0706 | 0.343 | -0.0721
CC(C)C[C@@H]1NC(=O)[C@@H]2C[C@H](C(=O)NCCCC[N+](C)(C)C)[C@H](c3cccc(OCCO)c3)N2C1=O | 0.157 | 1.09 | -0.0784 | -0.0155 | -0.884 | 1.05 | 1.12 | 0.14 (inactive) | 0.496 | 0.595 | 1.31 | 1.14 (inactive) | 0.936 (inactive) | -0.567 (inactive) | 0.622 | -0.329 (inactive) | -0.0123 | 1.84 | 1.04 | -0.0069
O=C(O)[C@@]1(Cc2ccccc2)COC(c2ccc(OCCCO)cc2)=N1 | 0.805 | -0.24 | -0.0886 | -0.24 | -0.287 | 1.19 | 1.2 | 0.809 (inactive) | 0.519 | -0.0994 | -0.269 | 0.661 (inactive) | 1.01 (inactive) | 1.3 (inactive) | 2.64 | 0.598 (inactive) | -0.0915 | -0.66 | -0.776 | -0.229
O=C1O[C@H](c2ccccc2)[C@H](c2ccccc2)N2[C@H]1[C@@H](C(=O)NC[C@H](O)c1ccccc1)[C@]1(C(=O)Nc3ccccc31)[C@H]2c1ccccc1OCCO | 0.0095 | 0.142 | -0.0024 | 0.555 | 0.0225 | 0.851 | 1.2 | -1.13 (inactive) | -0.821 | -0.445 | 1.55 | 0.837 (inactive) | 0.468 (inactive) | 4.03 (inactive) | 2.92 | 2.05 (inactive) | -0.181 | 1.71 | 0.723 | -0.109
C=C(COC)/C(=C/C[C@@H](OC(=O)c1ccncc1)c1cccc(OCCO)c1)c1cc(C(=O)OC)ccc1OC | -0.278 | 0.525 | -0.0428 | 1.06 | 0.426 | -0.142 | 1.38 | -3.79 (inactive) | -0.0671 | -0.156 | 1.56 | -25.3 (active) | -20.2 (active) | -4.36 (inactive) | 0.512 | 0.625 (inactive) | -0.205 | 1.32 | 0.841 | -0.0022
O=[N+]([O-])c1ccc(C[n+]2ccc(-c3ccc(CO)cc3)cc2)o1 | -0.217 | 0.239 | -0.0266 | 0.165 | 1.29 | 1.52 | 0.373 | -0.721 (inactive) | 0.273 | 0.0373 | 1.47 | -0.612 (inactive) | -15.5 (active) | 0.196 (inactive) | 1.71 | -0.818 (inactive) | -0.129 | 0.526 | 1.16 | -0.0703
CN1C(=O)C2C=CC(C(O)C3CCCCC3)N(N(c3ccccc3)c3ccccc3)C2C1=O (stereo not given) | 1.61 | -0.277 | 0.182 | -0.122 | -0.112 | 1.12 | 0.659 | -0.158 (inactive) | 0.236 | -0.183 | 0.102 | 0.345 (inactive) | 1.25 (inactive) | 0.4 (inactive) | 2.5 | -0.989 (inactive) | 0.368 | -0.539 | -0.396 | 0.114
